Measurements taken from PubChem BioAssay (NCI).
About 79,000 compounds went through this panel and 15% of them were active in at least one assay; those are over-represented in the sample as a whole. A number with no mark means an inactive call. Active and inactive are the calls of the source. Cut-off read from the data, not from the text of the source: active = growth inhibition above about 70%; inactive = the rest.

Experiment: NCI Yeast Anticancer Drug Screen. Data for the mgt1 strain (AID 153)
Conditions: S. cerevisiae mgt1 mutant growth inhibition, hits give high values
Experimental: Growth inhibition of yeast strains with defined genetic alterations is measured as a screen for potential anti-cancer activity. Selected strains with alterations in DNA damage repair or cell cycle control were exposed to compounds and growth inhibition was measured relative to vehicle treated controls. The strain used in this assay is mgt1

Compound	growth inhibition (at 1.2 µM)	growth inhibition (at 3.7 µM)	growth inhibition (at 11.0 µM)	growth inhibition (at 33.0 µM)	growth inhibition (at 100.0 µM)
Cc1cc(I)ccc1N	36%	5%	28%	93% (active)	85% (active)
Nc1ncncc1C(C1=C(O)COC1=O)C1=C(O)COC1=O	-2%	-4%	-6%	-2%	-2%
CCC/C(Cl)=N\OC(=O)Nc1ccc(Br)cc1	9%	16%	82% (active)	98% (active)	99% (active)
CN1Cc2ccccc2/C=C\c2ccccc21	0%	-3%	-1%	7%	22%
CC(=O)OC1CCC2(C)C(=CCC3C4CCC5(OC6CC(C)CN(C(C)=O)C6C5C)C(C)=C4C(=O)C32)C1 (stereo not given)	-26%	-30%	61%	97% (active)	96% (active)
O=C(Cc1csc2[n+]1C(=O)/C(=C/c1ccc(Cl)cc1)S2)Nc1ccccc1	-1%	1%	7%	54%	87% (active)
CC(=O)Oc1cc(-c2cc(OC(C)=O)c(OC(C)=O)c3ccccc23)c2ccccc2c1OC(C)=O	5%	5%	5%	13%	82% (active)
CCN(CC)CCC(=O)c1ccc(Oc2ccc(F)cc2)cc1	49%	59%	76% (active)	92% (active)	94% (active)
